Screens: PubChem, The Scripps Research Institute Molecular Screening Center
FBW7 act: activators of human E3 ligase FBW7; normalized activity (activation), % at 26.1 µM; Q969H0; actives 0.13% (n = 650,000); AlphaScreen FBW7–phospho-cyclin E peptide binding, activator screen; in the data active = normalized activity above about 1.9%;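 also: purified mutant Fbw7 with reduced substrate affinity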
Target sequence (Q969H0 whole entry, looked up): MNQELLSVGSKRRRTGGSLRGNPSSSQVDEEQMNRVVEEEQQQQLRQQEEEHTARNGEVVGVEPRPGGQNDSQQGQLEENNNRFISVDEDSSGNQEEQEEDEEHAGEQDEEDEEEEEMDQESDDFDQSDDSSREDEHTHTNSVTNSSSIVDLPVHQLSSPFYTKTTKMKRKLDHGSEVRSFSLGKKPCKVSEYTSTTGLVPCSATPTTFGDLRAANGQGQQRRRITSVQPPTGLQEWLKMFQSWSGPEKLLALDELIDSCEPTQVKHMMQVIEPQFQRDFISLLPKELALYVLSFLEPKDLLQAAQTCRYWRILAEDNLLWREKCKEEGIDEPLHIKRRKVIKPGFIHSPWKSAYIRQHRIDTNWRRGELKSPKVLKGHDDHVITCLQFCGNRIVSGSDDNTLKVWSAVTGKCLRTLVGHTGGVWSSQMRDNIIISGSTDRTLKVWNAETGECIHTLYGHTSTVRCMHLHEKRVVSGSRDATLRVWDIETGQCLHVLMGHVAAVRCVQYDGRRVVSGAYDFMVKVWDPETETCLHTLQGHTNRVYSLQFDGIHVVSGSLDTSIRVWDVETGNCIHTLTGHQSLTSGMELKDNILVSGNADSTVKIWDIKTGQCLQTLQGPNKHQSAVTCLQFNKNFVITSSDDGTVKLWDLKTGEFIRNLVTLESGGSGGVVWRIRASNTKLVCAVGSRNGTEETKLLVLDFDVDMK
GPR151 ag: activates the human receptor GPR151 | Q8TDV0 | PathHunter beta-arrestin GPR151 cells, luminescence | activation, % at 11.2 µM | actives 1% (n = 650,000) | AID 1508602; in the data active = activation above about 4.9%;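 also: 0% = median of compound wells and 100% = cells with positive control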
TEAD-YAP inh: TEAD-YAP interaction inhibition | HEK-TIYL cells, TEAD-Gal4/YAP UAS-luciferase luminescence | inhibition, % at 9.12 µM | actives 1.4% (n = 640,000) | AID 1259422; in the data active = inhibition above about 32%;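 also: 0% = median of test compound wells and 100% = reference inhibitor wells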
MITF primary: human MITF inhibition, primary screen; O75030; AlphaScreen MITF homodimerization, bead proximity signal; inhibition, % at 2.6 µM; actives 0.91% (n = 650,000); in the data active = inhibition above about 50%;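 also: 0% = vehicle wells with protein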
GPR151 confirm: confirmation of human GPR151 activators; shares compounds with GPR151 ag; activation, % at 11.2 µM; GPR151 PathHunter beta-arrestin cells, luminescence, 90 min; % of EA-reagent control over plate median; 6,700 tested, under 10 active; AID 1508609;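 active = mean percent activation across replicates above the confirmation screen cutoff of 4.91%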
GPR119 counter: counter-screen for GPR151 activators: effect on human GPR119. shares compounds with GPR151 ag. GPR119 PathHunter beta-arrestin cells, luminescence, 90 min; 0 = compound-well median, 100 = enzyme-acceptor control. activation, % at 11.2 µM. actives 0.3% (n = 6,700). AID 1508611;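 active = mean percent activation in the counterscreen above 29.09%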;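 also: counterscreen on off-target GPR119 to flag nonselective hits from the GPR151 activator screen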
Active calls of the source: *; nt = no result given; ! = not confirmed by another sample. Rows were chosen to be rich in hits. Some 3.5% of all compounds tested hit in one or more screens of this group.

SMILES	FBW7 act	GPR151 ag	TEAD-YAP inh	MITF primary	GPR151 confirm	GPR119 counter
CCc1ccc2[nH]c3nc(N/N=C/c4cccc(O)c4)nnc3c2c1	0	6.7*	-8	16	-1	2
CCc1ccc2oc(-c3ccc(NC(=O)c4cccc([N+](=O)[O-])c4C)cc3)nc2c1	0	-1	1	9	nt	nt
O=c1c2ccccc2nc(SCc2ccc(Cl)cc2)n1Cc1ccc2c(c1)OCO2	0	0	-5	-3	nt	nt
CCOc1ccc(CN2CCN(C3CCCCC3)C(CCO)C2)cc1CO (stereo not given)	0	0	-3	7	nt	nt
CCCCN1C(=O)C(O)=C(C(C)=O)C1c1ccc(OC)cc1OC (stereo not given)	0	5.2*	-1	10	1	12
COc1cc(C(=O)Nc2cc(C(=O)N3CCN(c4ccccc4)CC3)ccc2N2CC3CC(C2)c2cccc(=O)n2C3)cc(OC)c1OC (stereo not given)	0	5.5*	6	12	-1	3
CCn1c(SCC(=O)Nc2cccc(F)c2)nnc1C1CC1	0	-1	-42	-3	nt	nt
COc1cc(CN2CCC(C3(CCC(C)C)NC(=O)NC3=O)CC2)cc2c1OCO2 (stereo not given)	0	0	12	2	nt	nt
COc1cccc(OC)c1-c1[nH]nc2nc(-c3ccc(=O)[nH]c3)ccc12	0	6.7*	7	1	-1	-4
CCC(C)Nc1c(-c2ccccc2)c(=O)c1=O (stereo not given)	0	1	9	9	nt	nt
O=C(CS(=O)CC(=O)Nc1ccc2c(c1)OCCO2)Nc1ccc(Cl)cc1 (stereo not given)	0	6.7*	-45	16	1	6
O=[N+]([O-])c1ccc(Cl)cc1NCCOCC(F)(F)F	0	5.2*	7	10	0	-1
COc1ccc(-c2cc(C(F)(F)F)n3nc(C(=O)N4CCC(C)CC4)cc3n2)cc1	0	1	-11	11	nt	nt
CN(C(=O)Cc1ccccc1)N(C)C(=O)Cc1ccccc1	0	5.0*	-4	-3	0	9
COc1ccc(SCCC(=O)Nc2ccc3sc(C)nc3c2)cc1	-1	6.2*	-9	8	1	8
CC(=O)Nc1ccc(OC(=O)N2CCC(C)CC2)cc1	0	5.3*	23	7	1	1
O=C(CN(CC1CCCO1)C(=O)CCC(=O)Nc1ccccn1)NCC1CCCO1 (stereo not given)	0	5.0*	2	-7	1	5
Nc1nc(Cl)nc2c1ncn2-c1ccccc1	1	3	-29	20	nt	nt
COc1ccc(Br)cc1C(=O)N/N=C/c1cccc(OC)c1O	0	1	22	10	nt	nt
c1ccc(-c2nnc(COc3ncnc4c3cnn4-c3ccccc3)o2)cc1	0	2	5	3	nt	nt
COc1ccc(S(=O)(=O)CCC(=O)Nc2ccc(C)cc2Cl)cc1	0	0	-6	19	nt	nt
Cc1ccc(C(=O)C2=C(O)C(=O)N(CCN3CCOCC3)C2c2ccccn2)o1 (stereo not given)	0	7.9*	5	27	0	-1
COc1ccc(/C=N/NC(=O)C2C(=O)NCC2c2ccccc2)cc1[N+](=O)[O-] (stereo not given)	0	1	1	-2	nt	nt
COc1ccc2nc3sc(C(=O)Nc4cccc(C(C)=O)c4)c(N)c3cc2c1	0	5.3*	-75	-11	0	23
N#Cc1ccc(C(=O)Nc2ccccc2N2CCCC2)c(F)c1	0	14*	-5	1	0	6
SMILES	FBW7 act	GPR151 ag	TEAD-YAP inh	MITF primary	GPR151 confirm	GPR119 counter
O=C(O)c1cc(-c2cccnc2)nc2ccc(Br)cc12	1	-1	2	7	nt	nt
CCC1SC2=NC(C)=C(C(=O)OC)C(c3ccccc3[N+](=O)[O-])N2C1=O (stereo not given)	0	4	-11	7	nt	nt
CC(C)(C)c1ccc(-c2n[nH]c(=S)n2-c2ccccc2)cc1	0	5.1*!	1	13	-1	-13
COc1cccc(NC(=S)Nc2ccccc2OC)c1	0	13*	-8	16	1	-1
O=S(=O)(c1cc(Br)ccc1Br)N1CCN(Cc2ccccc2)CC1	0	-2	4	8	nt	nt
CCOCCCNC(=O)c1ccc2c(c1)nc(C)n2-c1cc(C)ccc1OC	0	2	15	-3	nt	nt
